High-throughput results as filed in PubChem.
Compounds with a hit are over-represented: about 1.7% of the library has one in this group of screens.
PREPL inh – human PREPL enzyme inhibition; 320,000 tested, 0.68% active; Q4J6C6; inhibition, % at 5.96 µM; recombinant PREPL, fluorescence polarization activity-based probe; in the data active = inhibition above about 43%
LYPLA2 counter – counter-screen for PME1 inhibitors: inhibitors of human LYPLA2; 320,000 tested, 0.38% active; inhibition, % at 5.9 µM; AID 2177; O95372; recombinant LYPLA2, FP-Rh probe fluorescence polarization;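 active = inhibition above the screen-wide mean plus 3 SD, limit set per campaign, cut at about 26% in these data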
Target sequence (O95372 whole entry, looked up): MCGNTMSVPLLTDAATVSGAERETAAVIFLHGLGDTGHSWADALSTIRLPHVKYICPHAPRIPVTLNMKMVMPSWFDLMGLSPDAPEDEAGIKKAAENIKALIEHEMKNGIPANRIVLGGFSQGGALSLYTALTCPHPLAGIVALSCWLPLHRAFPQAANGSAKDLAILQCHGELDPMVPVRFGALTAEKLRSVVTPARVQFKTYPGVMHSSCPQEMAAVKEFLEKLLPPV
Rin1 Abl inh – inhibitors of human Rin1-Abl protein interaction. P00519+Q13671. TR-FRET Rin1/Abl binding, biochemical. inhibition, % at 7.35 µM. 360,000 tested, 0.4% active; in the data active = inhibition above about 5%, passing the limit was not always enough
Hck-Nef inh – inhibitors of human Hck kinase activated by Nef. P08631. Recombinant Hck-YEEI plus Nef, Z-Lyte FRET kinase assay. inhibition, % at 20 µM. 220,000 tested, 0.68% active. AID 463187;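 active = Hck-Nef kinase inhibition above about 50%, limit read from the data; inactive = inhibition below that limit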
p97 inhibitor – inhibitors of human p97 ATPase; P55072; recombinant p97 ATPase, Kinase-Glo ATP luminescence, 3 h; inhibition, % at 8 µM; 220,000 tested, 0.42% active; AID 1481; in the data active = inhibition above about 15%
LYPLA1 inh – LYPLA1 (human) inhibition in PME1 counter-screen; O75608; recombinant LYPLA1, FP-Rh probe fluorescence polarization; inhibition, % at 5.9 µM; 320,000 tested, 0.16% active;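 active = inhibition above the mean of all tested compounds plus 3 SD, set per campaign, cut at about 14% in these data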;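 also: inhibitors block serine hydrolase probe labeling of LYPLA1 so polarization falls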
Target sequence (O75608 whole entry, looked up): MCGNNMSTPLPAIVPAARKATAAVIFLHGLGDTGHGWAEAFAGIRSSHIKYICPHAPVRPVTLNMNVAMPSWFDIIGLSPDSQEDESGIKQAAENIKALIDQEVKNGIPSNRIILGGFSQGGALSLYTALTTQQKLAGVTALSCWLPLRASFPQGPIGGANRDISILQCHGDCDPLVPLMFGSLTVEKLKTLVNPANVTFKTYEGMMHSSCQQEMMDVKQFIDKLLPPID
LYPLA2 conf – counter-screen for PME1 inhibitors: confirmation of human LYPLA2 inhibitors | shares compounds with LYPLA2 counter | recombinant LYPLA2, FP-Rh probe fluorescence polarization | inhibition, % at 5.9 µM | 1,100 tested, 72% active | AID 2232;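 active = mean inhibition across replicates above the hit cutoff set in the primary screen, cut at about 26% in these data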;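 also: blocked labeling of the enzyme by serine hydrolase FP-Rh probe lowers polarization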
LYPLA2 gel ABPP – LYPLA2 (human) inhibition, late stage results. shares compounds with LYPLA2 counter. rhLYPLA2 in mouse brain proteome, gel ABPP FP-Rh. inhibition, % at 20 µM. 150 tested, 30% active. AID 652029;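 active = inhibition of LYPLA2 enzyme probe labeling above about 50%, limit read from the data; inactive = inhibition below that limit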;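 also: loss of FP-Rh probe labeling of the LYPLA2 gel band measured as band density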
Numbers stand for hits; n = inactive; x = no result shown.

SMILES	PREPL inh	LYPLA2 counter	Rin1 Abl inh	Hck-Nef inh	p97 inhibitor	LYPLA1 inh	LYPLA2 conf	others
CCCc1cc(C(=O)Nc2ccc(C(=O)c3ccc(C)cc3)cc2)n(C)n1	n	n	n	x	x	n	x
COc1cc(C=NNC(=O)C(NC(=O)c2ccccc2)c2n[nH]c(=O)c3ccccc23)ccc1OCC(N)=O (stereo not given)	x	x	x	x	x	x	x	LYPLA2 gel ABPP=61
COc1cccc(CNC(=O)CCCN2C(=O)C(c3ccccc3)Oc3cccnc32)c1OC (stereo not given)	n	n	n	x	x	n	x
O=C(Nc1ccn(CCCNCc2ccccn2)c(=O)n1)OCc1ccccc1	x	x	n	x	x	x	x
COc1cc(CCC(=O)Nc2c(C(=O)N3CCN(c4ccccc4)CC3)oc3ccccc23)on1	n	n	n	x	x	n	x
O=C(O)CN1C(=O)/C(=C\c2cc(Br)ccc2OCc2ccc([N+](=O)[O-])cc2)SC1=S	n	62	n	x	x	n	64
C#CCOCCOCCOCCNc1nc(N2CCN(C(=O)Cn3cc(CCCCN)nn3)CC2)nc(N2CCN(C(=O)Cn3cc(CC(C)O)nn3)CC2)n1 (stereo not given)	n	n	n	n	n	n	x
N#CCC(=O)Nc1ccc(C(=O)OCc2ccccc2Oc2ccccc2)cc1	n	26	n	x	x	n	n
CCOC(=O)c1c(NC(=O)/C=C/C(=O)O)sc(C)c1-c1ccc(C(C)(C)C)cc1	n	n	n	n	n	n	x
Cc1ccc(-n2cc(-c3ccccc3)c3c(N4CCN(C)CC4)ncnc32)cc1	n	30	n	n	n	n	n
C[C@H](NC(=O)c1nc[nH]c1C(=O)NC1CCN(C(=O)OC(C)(C)C)CC1)C(=O)OC(C)(C)C	n	n	n	n	n	n	x
S=C(NCCc1ccccc1)Nc1ccc(N2CCCCC2)cc1	n	n	n	x	x	n	x
Cc1cccc(Nc2ccc([N+](=O)[O-])cc2C(=O)O)c1	n	36.5	n	n	n	n	43.4
COc1ccc(C(=O)COC(=O)CCNS(=O)(=O)c2ccccc2)c(OC)c1	n	n	n	x	x	n	x
N#CCCN(C(=O)COC(=O)c1ccc(S(=O)(=O)N2CCCC2)cc1)c1cccc(Cl)c1	n	n	n	x	x	n	x
Cc1cccc(Oc2cc(NC(=O)Cn3cnc([N+](=O)[O-])n3)cc([N+](=O)[O-])c2)c1	n	42	n	n	n	n	n
Cc1occc1-c1nnc(SCCCC(=O)c2ccc(F)cc2)n1C	n	n	n	n	n	n	x
Cc1cccc(NC(=O)Cn2c([N+](=O)[O-])cnc2C)c1C	n	31	x	n	n	n	32
CON=Cc1ccc(N2CCN(C(=O)c3ccc(Cl)cc3Cl)CC2)c([N+](=O)[O-])c1	x	x	x	x	x	x	x	LYPLA2 gel ABPP=n
Cc1ccc(-n2nnnc2CN2CCCCC2)cc1	n	33	n	n	n	n	n
CCCc1ccc2oc(C(=O)NCc3nnc(C)o3)c(C)c2c1	x	x	n	x	x	x	x
Cc1ccc(C)c(N2C(=O)c3ccc(C(=O)OCC(=O)c4c(N)n(C)c(=O)n(C)c4=O)cc3C2=O)c1	n	26	n	n	n	n	44
Cc1cccc(N(Cc2ccccc2)C(=O)c2ccc(C)c(S(=O)(=O)N3CCOCC3)c2)c1	n	n	n	x	x	n	x
COc1ccc(S(=O)(=O)N2CCCCC2)cc1NC(=O)CN(Cc1ccco1)Cc1ccco1	n	n	n	x	x	n	x
CCn1c(SCC(=O)c2ccc(F)cc2)nnc1-c1ccoc1C	n	34.7	n	n	n	n	n
SMILES	PREPL inh	LYPLA2 counter	Rin1 Abl inh	Hck-Nef inh	p97 inhibitor	LYPLA1 inh	LYPLA2 conf	others
O=C(COC(=O)/C=C/c1cccc(Cl)c1)Nc1cccc(S(=O)(=O)NC2=NCCC2)c1	n	n	n	x	x	n	x
CC(C)(C)n1ncc2c(=O)n(CC(=O)N3CCCCCC3)cnc21	n	29.1	n	n	n	n	n
CS(=O)(=O)Nc1ccc(N2CCN(c3ccc(C(F)(F)F)cn3)CC2)nc1	n	84	n	n	n	n	83	LYPLA2 gel ABPP=72
COc1ccc(S(=O)(=O)Nc2nc3c(s2)C(=O)CC(C)(C)C3)cc1	n	n	n	x	x	n	x
O=C(Nc1ccc(S(=O)(=O)Nc2ncccn2)cc1)C1=COCCO1	n	n	n	x	x	n	x
Cc1cccc(-n2c(CNC(=O)c3ccc(S(=O)(=O)N4CCCCC4)cc3)n[nH]c2=S)c1	n	78.7	n	x	x	n	n
Cc1cc(NCc2ccccn2)n2ncc(-c3ccccc3)c2n1	n	n	n	n	n	n	x
Fc1ccccc1COc1ccc(Br)cc1CNCc1ccncc1	n	27	n	n	n	n	n
COc1cccc(-c2ccc(NC(=O)C3CCCN(Cc4cnc(N(C)C)s4)C3)cc2)c1 (stereo not given)	n	27.8	n	x	x	n	n
CCn1c(COC(=O)CNC(=O)c2cc(OC)c(OC)c(OC)c2)nc2cc(S(=O)(=O)N(C)C)ccc21	n	n	n	x	x	n	x
Cc1cccc(NC(=S)NNc2ncc(C(F)(F)F)cc2Cl)c1	n	n	n	n	n	n	x
COc1cccc(C(N)c2nc(-c3cc(F)cc(F)c3)cs2)c1 (stereo not given)	x	x	n	x	x	x	x
COC(=O)c1ccc(NC(=O)C(=O)N2CCN(C(=S)Nc3ccc(OC)cc3)CC2)cc1	n	42.1	n	n	n	n	57.8
NC(=O)c1cc([N+](=O)[O-])ccc1NCc1cccc([N+](=O)[O-])c1	n	29.4	n	x	x	n	28.8
COc1cc(C(=O)NCc2nnc(SCC(=O)N3CCCCCC3)o2)cc(OC)c1OC	n	n	n	x	x	n	x
COc1ccc(N2CCN(C(=O)c3ccc(N4C(=O)NC5CC4(C)Oc4ccccc45)cc3)CC2)cc1 (stereo not given)	n	34	n	n	n	n	39
C[C@@H]1CN([C@H](C)CO)C(=O)c2cc(NC(=O)Nc3cccc4ccccc34)ccc2O[C@H]1CN(C)Cc1ccc(C(F)(F)F)cc1	n	x	n	x	x	x	x
COC(=O)c1ccc(NC(=O)C(=O)N2CCN(C(=S)Nc3ccc(C)cc3)CC2)cc1	n	48.0	n	n	n	n	54.5
CC(=O)c1ccc(N2CCN(C(=O)CCCn3c(=O)[nH]c4ccsc4c3=O)CC2)cc1	n	51.3	n	x	x	n	56.4	LYPLA2 gel ABPP=n
Cc1nc2ccccc2nc1OCC(=O)Nc1ccc2ccccc2c1	n	32.5	n	n	n	n	n
COc1cccc2cc(CC(=O)c3ccccc3)c(=O)oc12	n	n	n	x	x	n	x
COc1ccc(N2CCN(C(=O)CCNS(=O)(=O)c3cc(Br)cnc3N)CC2)cc1	n	31.9	n	x	x	n	n
COc1ccc(C2(C)NC(=O)N(CC(=O)c3cc(C)n(C4CC4)c3C)C2=O)cc1OC (stereo not given)	n	n	n	x	x	n	x
Cc1cc(C(=O)N2CCN(c3ccccc3Cl)CC2)c(C)o1	n	x	n	x	x	x	x
COc1ccc(C(=O)O/N=C2\CCCc3nonc32)cc1	n	42	n	n	n	n	61
C[C@H](NC(=O)c1ccccc1)C(=O)N1CCC2(CC1)NCCc1[nH]cnc12	n	n	n	x	x	n	x
O=C(Cn1cnc2ccccc2c1=O)c1ccc2ccccc2c1	n	27.1	n	n	n	n	n
